Experimental data reported in PubChem BioAssay.
Activity calls are given as the source filed them. Unless noted, how the calls were made is not given here.

Columns and labels:
[1] = anti-His antibody binders, primary screen, artefact control for SMM control protein annotation, biochemical, small-molecule microarray, 635 nm fluorescence (AID 1128); details: anti-His Alexa647 antibody binding, higher = more signal;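 further: score merges feature fluorescence with signal-to-noise for each printed compound spot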
[2] = tested on: Human papillomavirus type 1a E7 protein (residues 1-88); experiment: HPV1a E7 small-molecule binders, primary screen, biochemical, small-molecule microarray, residues 1-88, 635 nm (AID 1129); details: small-molecule microarray binding, fluorescence 635 nm; higher = more signal
[3] = molecular target: Focal adhesion kinase 1 (Homo sapiens) (UniProt Q05397); experiment: small-molecule microarray binders of FAK, primary screen, biochemical, 635/667 nm fluorescence, BSA, DTT (AID 1130); details: PTK2 binding, 635 nm fluorescence, higher = more signal;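 further: composite of spot emission at 667 nm and signal to noise over triplicate slides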
[4] = tested on: Fibrinogen (Alexa647-labelled); experiment: fibrinogen binders on compound microarrays, profiling panel, artefact control for SMM control-protein annotation, biochemical, small-molecule microarray, 635/667 nm fluorescence (AID 1131); details: fibrinogen-A647 binding fluorescence, higher = more signal;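 further: z-score merges 667 nm fluorescence with per-spot signal-to-noise over triplicate slides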
[5] = molecular target: Follistatin (Homo sapiens) (UniProt P19883); experiment: follistatin binders on small-molecule microarrays, primary screen, biochemical, small-molecule microarray, 635/667 nm fluorescence (AID 1132); details: FST binding, 635 nm fluorescence, higher = more signal
[6] = molecular target: Fibroblast growth factor 2 (Homo sapiens) (UniProt P09038); experiment: FGF2 binders on small-molecule microarrays, primary screen, biochemical, small-molecule microarray, 635/667 nm fluorescence (AID 1133); details: small-molecule microarray binding, FGF2, fluorescence 635/667; higher = more signal
[7] = mitochondrial membrane potential change in A549 cells, profiling panel, cell-based, JC-1 fluorescence, basal, 24 h, 100 nL (AID 1138); details: higher = more signal;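 further: A549 lung adenocarcinoma cells under basal conditions with no added stimulus; test concentration not given here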
[8] = tested on: Lefty1; experiment: Lefty1 binders on small-molecule microarrays, primary screen, biochemical, small-molecule microarray, 635/667 nm fluorescence (AID 1139); details: small-molecule microarray binding, fluorescence 635/667; higher = more signal
[9] = tested on: wheat germ agglutinin (Triticum aestivum), Alexa647-labelled; experiment: wheat germ agglutinin binders on compound microarrays, profiling panel, artefact control for SMM control-protein annotation, biochemical, small-molecule microarray, 635/667 nm fluorescence (AID 1140); details: WGA-A647 binding, 635 nm fluorescence, higher = more signal;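 further: score merges 667 nm feature emission with signal to noise over triplicate slides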
[10] = molecular target: Luciferin 4-monooxygenase (Photinus pyralis) (UniProt P08659); experiment: firefly luciferase enzyme inhibitors, primary screen, biochemical, luminescence, purified enzyme, 2006 set (AID 1141); details: SteadyGlo luminescence, 30 min, higher = more signal, called active from +8 up or from −8 down;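 further: cell-free assay with purified firefly luciferase at 100 ng per well in PBS; test concentration not given here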
[11] = tested on: Wnt5a (protein binding on small-molecule microarray); experiment: Wnt5a binders on small-molecule microarray, primary screen, biophysical, 635/667 nm fluorescence (AID 1142); details: 635 nm fluorescence, higher = more signal;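 further: fluorescence read at 667 nm with signal to noise per printed feature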
[12] = cell viability in Huh7 cells, primary screen, cytotoxicity control for HCV replication inhibitor project, CellTiter-Glo luminescence, basal, 48 h (AID 1143); details: Huh7 HCV replicon, higher = more signal, called active from +8 up or from −8 down;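 further: Huh7 hepatoma cells carrying a hepatitis C replication reporter with no stimulus; test concentration not given here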
[13] = P. aeruginosa biofilm formation inhibitors, primary screen, PAO1 strain, BacTiter-Glo luminescence, LB-PBS (AID 1144); details: 12 h, higher = more signal
[14] = CREB reporter modulators without forskolin, primary screen, cell-based, PC12, CRE-LacZ reporter, unstimulated (AID 1145); details: no forskolin, luminescence, 4.5 h, higher = more signal, called active from +8 up or from −8 down
[15] = CREB reporter modulators under forskolin, primary screen, cell-based, PC12, CRE-LacZ reporter, forskolin-stimulated (AID 1146); details: luminescence, 4.5 h, higher = more signal, called active from +8 up or from −8 down;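 further: PC12 cells with 6xCRE LacZ reporter stimulated by forskolin 10 µM; beta-galactosidase reporter signal reflecting CREB driven transcription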
[16] = molecular target: Streptavidin (Streptomyces avidinii) (UniProt P22629); experiment: streptavidin binders on small-molecule microarray, primary screen, artefact control for SMM compound annotation, biophysical, 635/667 nm fluorescence (AID 1147); details: streptavidin binding, higher = more signal;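 further: signal reflects streptavidin binding to arrayed compounds as a control protein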
[17] = small-molecule binders of probe aInhba, primary screen, biochemical, small-molecule microarray, 635/667 nm fluorescence (AID 1148); details: higher = more signal;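 further: score merges 667nm spot fluorescence with signal-to-noise for antibody binding to printed compounds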
[18] = molecular target: Torsin-1A (Homo sapiens) (UniProt O14656); experiment: torsin A binders from cell lysate, primary screen, small-molecule microarray, wild-type, 635/667 nm (AID 1149); details: COS7 hTOR1A-WT lysate, 635 nm fluorescence, higher = more signal
[19] = molecular target: Torsin-1A (Homo sapiens) (UniProt O14656); experiment: small-molecule binders of mutant TOR1A in lysate, primary screen, cell lysate, small-molecule microarray, COS7 lysate, 635/667 nm fluorescence (AID 1150); details: COS7 hTOR1A mutant lysate, 635 nm fluorescence, higher = more signal;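 further: score pools 667 nm emission and signal to noise measuring lysate protein binding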
[20] = tested on: Sonic hedgehog protein (Shh); experiment: small-molecule binders of Shh protein, primary screen, biochemical, small-molecule microarray, 635/667 nm fluorescence (AID 1151); details: small-molecule microarray binding, 635 nm fluorescence; higher = more signal;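 further: Shh protein binding to compounds spotted on small-molecule microarray slides; score combines spot fluorescence intensity with signal-to-noise across triplicate slides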

Chain of Fibroblast growth factor 2 (Homo sapiens) (P09038 whole entry, looked up): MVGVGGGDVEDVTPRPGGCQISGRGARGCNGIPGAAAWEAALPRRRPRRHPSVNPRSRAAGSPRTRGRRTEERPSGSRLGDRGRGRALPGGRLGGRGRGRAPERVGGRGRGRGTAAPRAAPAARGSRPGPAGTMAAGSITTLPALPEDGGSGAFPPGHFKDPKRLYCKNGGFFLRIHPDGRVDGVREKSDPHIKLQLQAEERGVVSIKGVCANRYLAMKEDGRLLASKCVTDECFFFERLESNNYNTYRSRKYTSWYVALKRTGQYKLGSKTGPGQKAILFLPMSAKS
Chain of Follistatin (Homo sapiens) (P19883 whole entry, looked up): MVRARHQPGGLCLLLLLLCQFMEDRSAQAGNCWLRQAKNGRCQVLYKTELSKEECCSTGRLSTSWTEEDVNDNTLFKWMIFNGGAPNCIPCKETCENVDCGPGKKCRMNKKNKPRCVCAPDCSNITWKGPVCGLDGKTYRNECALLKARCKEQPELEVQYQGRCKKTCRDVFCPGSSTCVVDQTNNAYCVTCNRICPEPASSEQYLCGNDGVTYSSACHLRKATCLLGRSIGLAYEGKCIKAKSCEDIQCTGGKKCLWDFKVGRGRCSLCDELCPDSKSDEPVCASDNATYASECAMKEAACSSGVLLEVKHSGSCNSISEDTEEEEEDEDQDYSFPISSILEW
Chain of Streptavidin (Streptomyces avidinii) (P22629 whole entry, looked up): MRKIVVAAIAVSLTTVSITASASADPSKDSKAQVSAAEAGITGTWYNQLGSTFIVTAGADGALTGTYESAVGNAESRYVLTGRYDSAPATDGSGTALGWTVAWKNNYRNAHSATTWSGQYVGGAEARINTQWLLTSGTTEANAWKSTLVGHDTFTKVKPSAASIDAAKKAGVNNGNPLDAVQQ
Chain of Torsin-1A (Homo sapiens) (O14656 whole entry, looked up): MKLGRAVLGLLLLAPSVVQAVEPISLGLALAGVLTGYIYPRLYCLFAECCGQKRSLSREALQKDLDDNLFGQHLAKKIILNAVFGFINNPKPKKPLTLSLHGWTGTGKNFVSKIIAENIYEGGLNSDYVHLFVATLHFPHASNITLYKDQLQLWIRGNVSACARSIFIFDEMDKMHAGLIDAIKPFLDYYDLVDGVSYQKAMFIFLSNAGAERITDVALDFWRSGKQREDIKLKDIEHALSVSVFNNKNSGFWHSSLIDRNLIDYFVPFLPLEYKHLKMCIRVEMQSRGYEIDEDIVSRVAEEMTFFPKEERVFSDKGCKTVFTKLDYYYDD
Chain of Luciferin 4-monooxygenase (Photinus pyralis) (P08659 whole entry, looked up): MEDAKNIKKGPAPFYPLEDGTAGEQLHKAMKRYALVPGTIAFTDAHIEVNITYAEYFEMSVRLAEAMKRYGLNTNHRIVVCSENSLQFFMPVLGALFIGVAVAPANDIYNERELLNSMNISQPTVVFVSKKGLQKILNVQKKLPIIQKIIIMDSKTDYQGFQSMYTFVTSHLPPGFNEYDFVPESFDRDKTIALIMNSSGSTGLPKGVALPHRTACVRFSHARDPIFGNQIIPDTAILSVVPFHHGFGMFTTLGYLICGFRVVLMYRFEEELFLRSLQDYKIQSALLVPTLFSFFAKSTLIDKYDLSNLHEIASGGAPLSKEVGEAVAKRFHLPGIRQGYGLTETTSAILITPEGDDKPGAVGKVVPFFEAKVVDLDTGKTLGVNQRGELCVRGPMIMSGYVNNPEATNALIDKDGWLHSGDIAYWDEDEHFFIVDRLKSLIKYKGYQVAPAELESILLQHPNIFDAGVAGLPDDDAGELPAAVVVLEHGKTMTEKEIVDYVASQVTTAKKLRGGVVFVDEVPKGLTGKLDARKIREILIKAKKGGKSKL
Chain of Focal adhesion kinase 1 (Homo sapiens) (Q05397 whole entry, looked up): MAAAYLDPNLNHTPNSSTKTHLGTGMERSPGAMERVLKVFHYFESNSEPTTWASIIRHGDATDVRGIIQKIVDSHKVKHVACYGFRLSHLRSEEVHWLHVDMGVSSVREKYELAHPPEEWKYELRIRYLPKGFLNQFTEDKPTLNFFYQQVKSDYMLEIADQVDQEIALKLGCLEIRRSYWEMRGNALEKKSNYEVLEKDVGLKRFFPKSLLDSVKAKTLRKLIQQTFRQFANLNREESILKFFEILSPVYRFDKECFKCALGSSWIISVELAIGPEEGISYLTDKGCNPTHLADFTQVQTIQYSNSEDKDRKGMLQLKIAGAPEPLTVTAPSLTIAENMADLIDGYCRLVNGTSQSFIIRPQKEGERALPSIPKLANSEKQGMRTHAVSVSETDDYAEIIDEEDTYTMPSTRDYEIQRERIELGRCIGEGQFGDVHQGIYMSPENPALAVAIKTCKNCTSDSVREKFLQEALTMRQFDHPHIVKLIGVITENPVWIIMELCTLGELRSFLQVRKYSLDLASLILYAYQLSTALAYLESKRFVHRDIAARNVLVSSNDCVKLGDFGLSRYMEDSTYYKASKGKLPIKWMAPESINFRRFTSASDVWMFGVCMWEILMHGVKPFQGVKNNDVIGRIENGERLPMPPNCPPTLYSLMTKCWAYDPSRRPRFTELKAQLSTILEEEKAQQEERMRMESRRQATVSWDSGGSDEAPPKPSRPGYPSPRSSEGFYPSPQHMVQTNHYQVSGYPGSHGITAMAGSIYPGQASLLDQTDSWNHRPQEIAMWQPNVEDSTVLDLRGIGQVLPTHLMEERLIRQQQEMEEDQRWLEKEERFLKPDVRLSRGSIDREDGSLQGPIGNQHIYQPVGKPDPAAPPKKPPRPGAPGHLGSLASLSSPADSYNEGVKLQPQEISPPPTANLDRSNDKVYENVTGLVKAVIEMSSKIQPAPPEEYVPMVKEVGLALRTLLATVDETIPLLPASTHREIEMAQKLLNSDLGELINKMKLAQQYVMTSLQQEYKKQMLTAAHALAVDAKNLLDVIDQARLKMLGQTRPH

Compound	composite z-score [1]	composite z-score [2]	composite z-score [3]	composite z-score [4]	composite z-score [5]	composite z-score [6]	z-score [7]	composite z-score [8]	composite z-score [9]	z-score [10]	composite z-score [11]	z-score [12]	z-score [13]	z-score [14]	z-score [15]	composite z-score [16]	composite z-score [17]	composite z-score [18]	composite z-score [19]	composite z-score [20]
O=C1NC(=O)C2C1C=CC(C(O)c1c(F)cccc1Cl)N2Nc1ccccn1 (stereo not given)	0.582	0.257	0.202	0.776	0.477	0.731	0.52	-0.236	0.228	-0.194 (inactive)	0.233	0.63 (inactive)	0.475 (inactive)	0.0535 (inactive)	0.204 (inactive)	-0.201	-0.0195	0.355	0.222	-0.0146
CC=CC(O)C1C=CC2C(=O)N(c3ccccc3)C(=O)C2N1Nc1ccc([N+](=O)[O-])cc1 (stereo not given)	1.58	0.644	0.427	0.752	0.495	0.194	-0.645	0.112	0.645	1.28 (inactive)	-0.0454	0.612 (inactive)	0.698 (inactive)	-0.415 (inactive)	0.0268 (inactive)	0.395	-0.162	0.463	-0.213	0.224
NC(=O)N1C(=O)C2C(C1=O)C1C=C(c3ccc(CO)cc3)C2C(C2CC2)N1Cc1sc2ccccc2c1Cl (stereo not given)	2.42	1.13	-0.159	0.985	0.855	1.62	1.46	1.16	1.12	-2.36 (inactive)	0.323	-3.73 (inactive)	0.447 (inactive)	4.42 (inactive)	-1.63 (inactive)	1.43	-0.0313	1.19	0.83	1.38
C=CCOC(=O)[C@H]1[C@@H]2C(=O)O[C@@H](c3ccccc3)[C@@H](c3ccccc3)N2[C@@H](c2ccc(OCCOC(=O)[C@H]3C[C@H]4C(=O)N[C@@H](Cc5ccccc5)C(=O)N4[C@H]3c3ccc(O)cc3)cc2)[C@]12C(=O)Nc1ccc(I)cc12	0.951	1.14	0.665	0.565	1.32	1.29	-0.395	1.69	0.958	-0.649 (inactive)	0.72	-0.918 (inactive)	-0.707 (inactive)	1.09 (inactive)	0.204 (inactive)	0.133	-0.0567	0.586	0.691	2.32
[N-]=[N+]=Nc1ccccc1[C@@H]1OC(c2ccc(OCCCO)cc2)=N[C@]1(CCS(=O)(=O)c1ccccc1)C(=O)NCCN1CCOCC1	0.903	1.28	-0.018	0.962	1.14	-0.29	-0.377	0.393	1.04	-8.81 (active)	0.391	-4.79 (inactive)	-0.124 (inactive)	0.549 (inactive)	-1.18 (inactive)	0.637	0.109	1.13	1.15	-0.252
COc1cc(CO)cc(I)c1O[C@H]1C=C(C(=O)NCCO)C[C@@H](N(Cc2ccc(F)cc2)C(=O)C2CCCO2)[C@@H]1O (stereo not given in full)	0.608	0.317	0.079	0.247	0.34	0.47	1.46	-0.0522	0.517	-0.951 (inactive)	-0.212	-0.457 (inactive)	-0.583 (inactive)	0.949 (inactive)	-1.24 (inactive)	-0.274	-0.227	-0.0326	-0.0306	0.399
CCCCC(=C=CC[C@@H](O)c1ccc(OCCO)cc1)C[C@@H](O)COCc1ccccc1	0.0164	-0.445	-0.0498	-1.01	1.31	0.567	1.72	0.973	0.614	-1.58 (inactive)	0.511	-2.32 (inactive)	-0.656 (inactive)	12.1 (active)	-1.48 (inactive)	-0.476	-0.203	0.611	0.699	1.38
CC(C)CNC(=O)[C@@]1(c2ccc([N+](=O)[O-])cc2)CC(=O)N(C2CCCCC2)[C@@H]1c1ccc(CO)cc1I	-0.423	0.676	0.295	-0.106	-0.0906	0.669	1.86	-0.411	1.15	-0.712 (inactive)	-0.067	-4.13 (inactive)	0.363 (inactive)	0.324 (inactive)	1.65 (inactive)	-0.018	0.0633	-0.149	0.0482	0.425
CCOC(=O)C[C@H]1[C@H](OC(=O)c2ccccc2-c2ccccc2)[C@@H](NC(=O)CC(C)C)c2cc(OCCCO)ccc2N1C(=O)c1ccc2ccccc2n1	-0.123	0.304	0.162	0.335	0.323	0.318	0.488	0.76	0.152	0.365 (inactive)	0.0056	-0.431 (inactive)	1.51 (inactive)	8.37 (active)	0.724 (inactive)	0.543	-0.016	0.0167	0.0401	0.196
COC(=O)Cn1c(C(=O)N2CCCC2)cc2c1C[C@H]1CN(C(=O)c3ccccc3)[C@@](Cc3ccc(F)cc3)(C(=O)OC)[C@@H]21	0.712	-0.25	0.386	-0.288	0.237	-0.438	1.39	-0.3	0.647	1.22 (inactive)	-0.164	-1.83 (inactive)	-0.288 (inactive)	-0.182 (inactive)	0.105 (inactive)	1.59	-0.123	0.895	-0.137	-0.271
